According to PubChem BioAssay AID624417 (National Center for Advancing Translational Sciences (NCATS), 2012):
About 6,400 (1.6%) of roughly 410,000 compounds were called active. About 20% were inconclusive and are not listed. Calls follow the shape of the dose curve; as a rule, active = well fitted inhibition curve with a large enough effect; inconclusive = small, poorly fitted or top-dose-only effect; inactive = no such curve, though single readings can be large or run the other way. The full list was thinned out, with actives kept by preference.

molecular target: Glucagon-like peptide 1 receptor (Homo sapiens) (UniProt P43220); test: qHTS of GLP-1 Receptor Inverse Agonists (Inhibition Mode); conditions: HEK293 GLP-1R CRE-luciferase, luminescence, 24 h, GLP-1R form is constitutively active; series mostly up to 38.3 µM; activity change, negative = inhibition: at the top concentration; also: nearly all actives have a fitted effect of over 55% in size
Sequence (P43220 whole entry, looked up): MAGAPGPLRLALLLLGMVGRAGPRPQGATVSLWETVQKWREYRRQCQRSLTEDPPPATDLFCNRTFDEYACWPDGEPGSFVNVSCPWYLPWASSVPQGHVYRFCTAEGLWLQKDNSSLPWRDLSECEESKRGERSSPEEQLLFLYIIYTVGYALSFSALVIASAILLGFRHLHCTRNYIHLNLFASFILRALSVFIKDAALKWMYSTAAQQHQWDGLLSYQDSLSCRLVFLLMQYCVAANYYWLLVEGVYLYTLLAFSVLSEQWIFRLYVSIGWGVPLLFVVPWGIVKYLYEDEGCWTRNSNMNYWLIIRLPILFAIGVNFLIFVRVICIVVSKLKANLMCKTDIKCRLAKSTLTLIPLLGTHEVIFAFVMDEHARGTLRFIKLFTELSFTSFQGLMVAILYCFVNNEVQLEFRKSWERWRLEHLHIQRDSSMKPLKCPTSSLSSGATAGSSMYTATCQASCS
How it was run: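 Stable HEK293 clone (constitutively active GLP-1R + cAMP-response luciferase); 200 cells/uL plated, 12 h pre-culture, compound 24 hr, 37 deg C/5% CO2; detection reagent 12 min RT; luminescence.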
% is scaled to controls: 0 for no effect and ±100 for the full control effect; potency is read from the fitted curve at half-maximal effect.

Row | Compound | activity change, negative = inhibition | Potency
1 | O=C(NCc1ccc(F)cc1F)[C@@H]1CCCN1C(=O)[C@@H]1CCCN1C(=O)c1cccc(Cl)c1 | 23.8% (inactive) | –
2 | CCOC1=C2[C@H]([C@H]3C(=O)N(c4ccccc4)C(=O)[C@H]3C1)[C@@H](c1ccccc1)N(S(=O)(=O)c1ccc(C)cc1)[C@H]2c1ccccc1 | 10.2% (inactive) | –
3 | CC(=O)c1nn(-c2ccc(OC(F)(F)F)cc2)nc1Nc1ccccc1 | 27.9% (inactive) | –
4 | CCOc1ccccc1/C=N/Nc1nc2ccccc2o1 | 4.76% (inactive) | –
5 | Cc1cc(Br)cn2c(Cc3ccccc3C(F)(F)F)c(-c3ccc(Cl)cc3)nc12 | -21.1% (inactive) | –
6 | COc1c(C)cc(C(O)c2ncc(-c3cccc(C(F)(F)F)c3)[nH]2)cc1C (stereo not drawn) | – | 12.6 µM (active)
7 | O=S1(=O)CCN(C2CCCCCCCCCCC2)CC1 | 11.9% (inactive) | –
8 | Cc1ccc(Nc2c3c(nc4ccccc24)CCC3)cc1 | – | 5.62 µM (active)
9 | COc1cccc(NC(=O)CN(C)C(=O)/C=C/c2cc(OC)ccc2OC)c1 | 8.88% (inactive) | –
10 | CCC(C)CN1C(=O)CN(S(C)(=O)=O)CC1(C)C(=O)Nc1ccc2c(c1)OCCO2 (stereo not drawn) | 21.8% (inactive) | –
11 | O=C1Nc2ccccc2-n2nnnc2C1N1CCN(c2cccc(C(F)(F)F)n2)CC1 (stereo not drawn) | -22% (inactive) | –
12 | CC(=O)NCC(=O)N1CCCC(C(=O)c2ccc3c4c(cccc24)CC3)C1 (stereo not drawn) | 8.71% (inactive) | –
13 | CC1(C(=O)NS(=O)(=O)c2cccc(OC(F)F)c2)CCN1C(=O)COc1ccc(Cl)cc1 (stereo not drawn) | -17.8% (inactive) | –
14 | COc1cc(CNC2CCCC2)c(Br)cc1OCc1ccccc1 | – | 3.16 µM (active)
15 | COc1ccc(NC(=O)CCCOc2ccc(C(C)=O)cc2)cc1S(=O)(=O)N1CCCCC1 | 5.87% (inactive) | –
16 | COC(=O)c1ccc(C(NC(=O)OCc2ccccc2)/C(F)=C/[C@@H](C)C(=O)O)cc1 (stereo partly drawn) | 16.1% (inactive) | –
17 | COc1ccc(Sc2ccc(NC(=O)c3cccc(Cl)c3)cc2C#N)cc1 | -0.552% (inactive) | –
18 | COc1ccc(C(=O)ON=C2c3ccccc3-c3ccccc32)cc1OC | 21.9% (inactive) | –
19 | Cc1ccc2nc(-c3ccccc3)c(CC3CCCCC3)n2c1 | -29.8% (inactive) | –
20 | Cc1nc(C(F)(F)F)ccc1C(=O)N1CCC1(C)C(=O)NS(=O)(=O)c1ccccc1Cl (stereo not drawn) | 15.1% (inactive) | –
21 | Cc1ccccc1CNC(=O)c1ccc(NC(=O)N2CCCCc3ccccc32)cc1 | 2.26% (inactive) | –
22 | O=C(CN1CCN(Cc2ccccc2)CC1)NC(c1ccccc1)c1ccccc1 | – | 10 µM (active)
23 | CCOc1ccc(S(=O)(=O)NCCC(=O)NNC(=O)c2ccc(F)cc2)cc1 | -3.11% (inactive) | –
24 | CCc1nc2ccc(C(=O)NC3CCN(Cc4ccccc4)CC3)cn2c1N(C)CCN1CCOCC1 | 7.53% (inactive) | –

Row | Compound | activity change, negative = inhibition | Potency
25 | COCCNc1ncnc2c1ncn2[C@H]1CN(CCN2CCOCC2)C[C@@H](CO)O1 | 17.3% (inactive) | –
26 | COCCNc1nc(Nc2ccccc2Cl)c2sc(-c3ccccc3)cc2n1 | 1.32% (inactive) | –
27 | O=C(CCNS(=O)(=O)c1ccc(Br)cc1)NCC1CCCO1 (stereo not drawn) | 0.853% (inactive) | –
28 | CCOC(=O)CSc1nc(N2CCOCC2)c2c(c1C#N)CC(C(C)C)OC2 (stereo not drawn) | – | 2.24 µM (active)
29 | NC(=O)CSc1nnc(-c2cccc(S(=O)(=O)N3CCOCC3)c2)o1 | -1.36% (inactive) | –
30 | Cc1cccc(N2CCN(Cc3nc(C4CC4)no3)CC2)n1 | -5.11% (inactive) | –
31 | C[C@H](NC(=O)[C@@H]1CCCN1C(=O)[C@@H]1CCCN1C(=O)c1ccccc1)c1ccccc1 | -4.32% (inactive) | –
32 | COC(=O)c1ccc(NCC(=O)c2ccccc2)cc1 | 4.32% (inactive) | –
33 | Cc1ccccc1S(=O)(=O)N1[C@@H](c2cccc(Cl)c2)C(C(=O)OC(C)(C)C)=CC[C@H]1c1ccc(Cl)cc1 | 26% (inactive) | –
34 | CC1CN(Cc2ccccc2)C(=S)NC1=O (stereo not drawn) | 0.404% (inactive) | –
35 | CSCCC(C(=O)NC(C)(C)C)n1c(-c2ccccc2)nc2ccccc21 (stereo not drawn) | 11% (inactive) | –
36 | CN1CCn2cnc(C(=O)NCC(=O)OC(C)(C)C)c2C1=O | 15.6% (inactive) | –
37 | CCOC(=O)C1=CCC2C(=O)N(Cc3ccccc3)C(=O)C12 (stereo not drawn) | 19.7% (inactive) | –
38 | CCCc1c(-c2ccccc2F)ncn1Cc1ccccc1OC | -29.9% (inactive) | –
39 | O=C(NCCC1=CCCCC1)C1CCN(Cc2cnn(-c3ccccc3)c2-n2cccc2)CC1 | – | 4.47 µM (active)
40 | Cc1csc(SCC(=O)Nc2ccc(C)c(S(=O)(=O)N(C)C)c2)n1 | 4.33% (inactive) | –
41 | N#Cc1cccc(NC(=O)c2cc(C3CCCCN3C(=O)CCc3ccccc3)on2)c1 (stereo not drawn) | -20.6% (inactive) | –
42 | C[C@@H]1C(c2ccc(F)cc2)=NN(c2ccc(Br)cc2)[C@H]1C(=O)N1CCOC1=O | – | 10 µM (active)
43 | CCOc1ccc(S(=O)(=O)N(CC(=O)NCC(F)(F)F)Cc2ccco2)cc1 | 16% (inactive) | –
44 | CNc1cc(-c2c(OC)cccc2OC)ncn1 | 12.1% (inactive) | –
45 | CCc1nc2c(OCCOc3ccccc3)cccn2c1N(C)C(=O)c1ccccc1F | -23.8% (inactive) | –
46 | Cc1nc(N2CCC(C)CC2)c2c(C)c(C(=O)Nc3cc(F)ccc3C)sc2n1 | – | 10 µM (active)
47 | O=C(NCc1ccc(F)cc1)c1cc(C2CCCCN2C(=O)c2ccccn2)on1 (stereo not drawn) | 11.6% (inactive) | –
48 | S=C(NCc1ccc(Cl)cc1)NC12CC3CC(CC(C3)C1)C2 | – | 8.91 µM (active)
